A short description of test [1]: qHTS assay to identify small molecule agonists of the RXR signaling pathway - cell viability counter screen (AID 1159529). Also: series mostly up to about 77 µM; nearly all actives have a fitted effect of over 50% in size. In a few lines: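 RXR-alpha-UAS-bla HEK 293T cells in medium with 2% charcoal-stripped FBS were pre-incubated 5 hr, then compound-treated 16 hr at 37 C. Viability was read by CellTiter-Glo luminescence in the same wells as the beta-lactamase assay, with tetraoctyl ammonium bromide as positive control.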
In general terms: In qHTS, concentration-response curves come from the screen itself.

The nature of test [2]: qHTS assay to identify small molecule antagonists of the retinoid acid receptor (RAR) signaling pathway - cell viability counter screen (AID 1159551). Also: nearly all actives have a fitted effect of over 35% in size. In short, it runs like this: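 Luminescent ATP quantitation (CellTiter-Glo) gave cell viability in C3RL4 cells exposed to test chemicals for 6 h at 37 C alongside 1 uM final retinol.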
The nature of test [3]: qHTS assay to identify small molecule antagonists of the retinoic acid receptor (RAR) signaling pathway (AID 1159552; also: nearly all actives have a fitted effect of over 50% in size; also: potency is read from the fitted curve at half-maximal effect). In short, it runs like this:
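Retinol signaling pathway inhibitors screened in C3RL4 RARE-luciferase reporter cells seeded overnight at 37 C, then compounds added with 1 uM (final) retinol as pathway substrate. After 6 hr at 37 C, luciferase luminescence read after 30 min at room temperature.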

Test [4] in a line: qHTS assay to identify small molecule agonists of the retinoic acid receptor (RAR) signaling pathway (AID 1159553). In short, it runs like this:
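Luminescence from a RARE-driven luciferase reporter in C3RL4 cells served as the read-out, measured after 30 min with detection reagent at room temperature. Compounds in DMSO were applied for 6 hr at 37 C following overnight seeding.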

Test [5] can be described thus: qHTS assay to identify small molecule antagonists of the estrogen related receptor (ERR) signaling pathway from Tox21 library - cell viability counter screen (AID 1224834). Also: nearly all actives have a fitted effect of over 30% in size. In short, it runs like this:
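Fluorescence from CellTiter-Fluor gives the viability read-out, taken 30 min after reagent addition. Before that, ERR cells seeded 6 h earlier were incubated with compounds for 17.5 h at 37 C.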

Test [6] addresses Luciferin 4-monooxygenase (Photinus pyralis) (UniProt P08659). The test can be described thus: qHTS assay to identify small molecule inhibitors of firefly luciferase (AID 1224835). Also: series mostly up to about 120 µM; nearly all actives have a fitted effect of over 25% in size. In short, it runs like this:
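Biochemical qHTS: compounds run as interplate titrations against purified firefly enzyme, with D-luciferin and ATP each at its KM concentration. Light output recorded by CCD imaging.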

Test [7] can be described thus: qHTS assay to identify small molecule agonists of the constitutive androstane receptor (CAR) signaling pathway - cell viability counter screen (AID 1224836). Also: series mostly up to about 92 µM; nearly all actives have a fitted effect of over 45% in size. In a few lines:
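HepG2 cells stably carrying hCAR and a CYP2B6-2.2kb reporter; 15-concentration compounds plus PK11195 (final 0.75 uM), 23 hr at 37 C/5% CO2. Viability read by CellTiter-Fluor fluorescence.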

Test [8] is described as follows: qHTS assay to identify small molecule antagonists of the constitutive androstane receptor (CAR) signaling pathway - cell viability counter screen (AID 1224837). Also: series mostly up to about 92 µM; nearly all actives have a fitted effect of over 45% in size. In short, it runs like this: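 HepG2-CYP2B6-hCAR cells, 2500/well, 4 hr pre-incubation; compound titration, 15 conc.; CITCO 50 nM final; 23 hr, 37 C/5% CO2; CellTiter-Fluor, fluorescence intensity.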
The nature of test [9]: qHTS assay to identify small molecule antagonists of the estrogen related receptor signaling pathway with the pleiotropic PPARgamma coactivator (PGC) from Tox21 10K library - cell viability counter screen (AID 1224840; active = well fitted cell-killing curve with a large enough effect in the repeat runs, not every such curve was filed as active; also: nearly all actives have a fitted effect of over 40% in size; also: potency is read from the fitted curve at half-maximal effect). In a few lines: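 PGC/ERR cells, 2,000/well; 6 h pre-incubation 37 C/5% CO2; cpd in DMSO via pin tool; 17.5 h 37 C; CellTiter-Fluor, 30 min; fluorescence.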

Test [10] concerns the target Thyrotropin receptor (Homo sapiens) (UniProt P16473). The test can be described thus: qHTS assay to identify small molecule agonists of the thyroid stimulating hormone receptor (TSHR) signaling pathway (AID 1224843; calls by dose curve; also: nearly all actives have a fitted effect of over 45% in size). In a few lines: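 TSHR-HEK293 cells in agonist mode, 30 min room-temperature step, then cAMP measured by competitive HTRF (cAMP-d2 with anti-cAMP cryptate) after 1 h at room temperature. Tested at 15 concentrations in triplicate.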

A short description of test [11]: qHTS assay to identify small molecule agonists of the hypoxia (HIF-1) signaling pathway - cell viability counter screen (AID 1224844; calls by dose curve; also: nearly all actives have a fitted effect of over 50% in size). In a few lines: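 ME-180 HRE-bla cells, 2,000/well, 0.5% dialyzed FBS; 5 hr settle, 17 hr compound at 37C/5% CO2; CCF4-AM reporter read first, then CellTiter-Glo luminescence after 30 min RT.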
Test [12] addresses Nuclear receptor subfamily 1 group I member 3 (Homo sapiens) (UniProt Q14994). The test can be described thus: qHTS assay to identify small molecule agonists of the constitutive androstane receptor (CAR) signaling pathway (AID 1224839).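 Also: HepG2 cells stably carrying human CAR and a CYP2B6 luciferase reporter; series mostly up to about 92 µM; nearly all actives have a fitted effect of over 15% in size.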 In a few lines:
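HepG2 cells stably co-transfected with hCAR and a CYP2B6-2.2kb luciferase reporter; compounds at 15 concentrations with 0.75 uM PK11195 present. After 24 hr at 37 C, luciferase read by ONE-Glo luminescence.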

Test [13] is described as follows: qHTS assay to identify small molecule antagonists of the estrogen related receptor signaling pathway with the pleiotropic PPARgamma coactivator (PGC) from Tox21 10K library (AID 1224841; call rule not given here; also: actives are mostly falling curves and most rising ones were filed inactive; nearly all actives have a fitted effect of over 50% in size; also: potency is read from the fitted curve at half-maximal effect). In a few lines:
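PGC/ERR cell line, 2,000 cells/well; 6 h pre-incubation 37 C/5% CO2; compounds (DMSO) pinned in; 18 h, 37 C; One-Glo, 30 min RT; luminescence.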

Test [14] can be described thus: qHTS assay to identify small molecule agonists of the estrogen related receptor signaling pathway with the pleiotropic PPARgamma coactivator (PGC) from Tox21 10K library (AID 1224842). Also: nearly all actives have a fitted effect of over 15% in size. In short, it runs like this: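 PGC/ERR reporter cell line, 2,000 cells per well, incubated 6 h at 37 C before 23 nL compound in DMSO was added. After 18 h at 37 C, One-Glo luminescence read following 30 min at room temperature.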

Test [15] concerns the target Nuclear receptor subfamily 1 group I member 3 (Homo sapiens) (UniProt Q14994). The test can be described thus: qHTS assay to identify small molecule antagonists of the constitutive androstane receptor (CAR) signaling pathway (AID 1224838).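 Also: HepG2 cells stably expressing hCAR with CYP2B6 luciferase reporter stimulated by CITCO; nearly all actives have a fitted effect of over 40% in size.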 Also: potency is read from the fitted curve at half-maximal effect. In short, it runs like this: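 HepG2-CYP2B6-hCAR cells; 4 h pre-incubation; cpd (15 conc) + CITCO 50 nM final; 24 h, 37 C/5% CO2; ONE-Glo, luminescence.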

The values below come from PubChem BioAssay (Tox21).

Results filed as inconclusive are left out. Calls of active or inactive are those of the source. Unless noted, calls follow the shape of the dose curve; as a rule, active = well fitted curve in the direction sought with a large enough effect in the repeat runs; inconclusive = weak or mixed curves; inactive = no such curve, though single readings can be large; an effect the other way counts as inactive or inconclusive.

Luciferin 4-monooxygenase (Photinus pyralis), sequence (P08659 whole entry, looked up): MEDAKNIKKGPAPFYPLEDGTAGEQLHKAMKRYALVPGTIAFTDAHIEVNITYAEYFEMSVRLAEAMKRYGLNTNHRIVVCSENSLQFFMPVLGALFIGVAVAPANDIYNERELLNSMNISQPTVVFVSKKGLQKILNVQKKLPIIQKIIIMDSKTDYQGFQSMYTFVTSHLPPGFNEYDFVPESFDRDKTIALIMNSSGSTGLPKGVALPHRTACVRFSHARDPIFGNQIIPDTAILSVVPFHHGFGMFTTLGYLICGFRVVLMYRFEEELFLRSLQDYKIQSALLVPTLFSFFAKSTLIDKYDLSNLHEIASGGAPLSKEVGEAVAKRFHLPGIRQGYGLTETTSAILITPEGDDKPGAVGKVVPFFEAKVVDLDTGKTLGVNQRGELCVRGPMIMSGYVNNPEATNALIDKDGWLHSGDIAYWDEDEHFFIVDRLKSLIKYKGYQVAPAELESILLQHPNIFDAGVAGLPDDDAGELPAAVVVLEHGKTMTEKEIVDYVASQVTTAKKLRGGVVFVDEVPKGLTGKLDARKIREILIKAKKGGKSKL
Nuclear receptor subfamily 1 group I member 3 (Homo sapiens), sequence (Q14994 whole entry, looked up): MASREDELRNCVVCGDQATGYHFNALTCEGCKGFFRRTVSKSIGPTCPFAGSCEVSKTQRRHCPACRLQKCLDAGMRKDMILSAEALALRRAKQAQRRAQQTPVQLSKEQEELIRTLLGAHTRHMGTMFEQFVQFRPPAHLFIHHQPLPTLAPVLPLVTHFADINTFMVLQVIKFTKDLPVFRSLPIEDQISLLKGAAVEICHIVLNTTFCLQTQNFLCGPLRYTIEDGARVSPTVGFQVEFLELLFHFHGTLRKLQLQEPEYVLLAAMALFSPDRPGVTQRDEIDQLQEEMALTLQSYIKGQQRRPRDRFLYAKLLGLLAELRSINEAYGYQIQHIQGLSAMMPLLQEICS
Thyrotropin receptor (Homo sapiens), sequence (P16473 whole entry, looked up): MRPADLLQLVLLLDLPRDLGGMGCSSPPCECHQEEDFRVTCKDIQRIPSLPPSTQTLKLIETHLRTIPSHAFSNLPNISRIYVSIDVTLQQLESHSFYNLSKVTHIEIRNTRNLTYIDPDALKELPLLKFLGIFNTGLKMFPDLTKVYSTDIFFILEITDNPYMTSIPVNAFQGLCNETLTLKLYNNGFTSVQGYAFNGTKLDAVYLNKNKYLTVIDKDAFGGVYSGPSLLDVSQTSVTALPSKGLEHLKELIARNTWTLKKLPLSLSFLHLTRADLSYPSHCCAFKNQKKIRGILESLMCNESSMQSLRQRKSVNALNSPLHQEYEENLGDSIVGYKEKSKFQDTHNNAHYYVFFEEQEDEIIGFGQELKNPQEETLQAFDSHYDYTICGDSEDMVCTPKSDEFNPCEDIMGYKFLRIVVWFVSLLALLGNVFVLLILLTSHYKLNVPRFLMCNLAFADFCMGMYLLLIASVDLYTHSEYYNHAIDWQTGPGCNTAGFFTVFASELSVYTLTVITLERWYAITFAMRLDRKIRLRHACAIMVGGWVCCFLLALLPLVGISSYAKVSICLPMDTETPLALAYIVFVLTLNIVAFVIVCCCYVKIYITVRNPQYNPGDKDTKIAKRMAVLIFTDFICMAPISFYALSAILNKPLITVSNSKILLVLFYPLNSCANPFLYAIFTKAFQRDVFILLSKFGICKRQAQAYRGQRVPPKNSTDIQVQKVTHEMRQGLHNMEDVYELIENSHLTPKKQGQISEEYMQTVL

For `O=[N+]([O-])c1cccc2cccnc12`, the Potency result in [1], in test [2], in test [3], in [4], in [5] and in test [6] was “inactive” in each case. Moreover, the Potency entry in [7], in [8], in [9], in test [10] and in [11] was “inactive” in each case.
As for `Cc1cc(C)c(C(=O)P(=O)(C(=O)c2c(C)cc(C)cc2C)c2ccccc2)c(C)c1`, the Potency entry in test [1], in test [2], in test [3], in test [4], in test [5] and in [6] was “inactive” in each case. The Potency result in [7], in test [8], in test [12], in test [9], in test [13] and in test [10] was “inactive” throughout. Further, the Potency entry in [11] was “inactive”. In addition, the call in test [14] was inactive.
`CC1COC2(c3ccccc3Cl)c3cc(Cl)ccc3NC(=O)CN12` (stereo not drawn): the Potency result in test [1], in test [2], in [4], in [6], in [7] and in test [8] was “inactive” in each case. Further, the Potency result in test [12], in test [9], in test [10] and in test [11] was “inactive” each time. Further, the Potency in test [3] was 29.8 µM (active); in test [13] it was 21.1 µM (active). The outcome in test [14] was inactive.
On to `O=C1CN2CCOC2(c2ccccc2Cl)c2cc(Cl)ccc2N1` (stereo not drawn), for which the Potency result in test [1], in [2], in test [3], in test [4], in test [5] and in test [6] was “inactive” in each case. Further, the Potency entry in [7], in test [8], in test [15], in [9], in test [10] and in test [11] was “inactive” in each case.
On to `COC(=O)c1ccccc1S(=O)(=O)NC(=O)N(C)c1nc(C)nc(OC)n1`, for which the Potency entry in test [1], in [2], in [3], in test [4], in test [5] and in [6] was “inactive” in each case. In addition, the Potency entry in test [7], in test [8], in [15], in test [12], in test [9] and in test [11] was “inactive” throughout.
Turning to `CN1C(=S)CN=C(c2ccccc2)c2cc(Cl)ccc21`, the Potency result in test [1], in [2], in [3], in test [4], in test [5] and in [6] was “inactive” throughout. Further, the Potency entry in test [7], in test [8], in test [15], in test [9], in [10] and in test [11] was “inactive” each time.
On to `ClC(Br)Br`, for which the Potency entry in [1], in test [2], in [3], in test [4], in test [5] and in [6] was “inactive” each time. For the same compound, the Potency entry in test [7], in test [8], in test [15], in [12], in test [9] and in [13] was “inactive” throughout. Further, the Potency result in [10] and in [11] was “inactive” in each case.
With `CC(C)CP(=S)(S)CC(C)C`, the Potency entry in test [1], in test [2], in test [3], in test [4], in [5] and in test [6] was “inactive” throughout. The Potency entry in test [7], in test [12] and in test [10] was “inactive” throughout. For the same compound, the results for the Potency in test [15] and in test [9] were 3.44 µM (active) and 2.73 µM (active), respectively.
Take `COC(=O)C(C)Oc1ccc(Oc2ccc(Cl)cc2Cl)cc1` (stereo not drawn): the Potency result in test [1], in [2], in [3], in test [5], in test [6] and in [7] was “inactive” throughout. For the same compound, the Potency entry in test [8], in test [15], in test [12], in test [9], in [13] and in test [11] was “inactive” in each case. Besides, the result in test [14] was inactive.
Regarding `CCCCOC(=O)c1ccccc1C(=O)O`, the Potency result in test [1], in test [2], in test [3], in test [4], in [5] and in test [6] was “inactive” in each case. Besides, the Potency result in test [7], in test [8], in [12], in test [9] and in test [10] was “inactive” in each case.
